# Laboratory results taken from PubChem BioAssay AID504602 (National Center for Advancing Translational Sciences (NCATS), 2011).
# Inconclusive results are not listed. Active and inactive are the calls of the source. The call rests on the fitted dose curve; in most records, active means well fitted curve in the direction sought with a large enough effect; inconclusive means small, poorly fitted or top-dose-only effect, or effect the other way, or another doubt; inactive means no such curve, though single readings can be large or run the other way.
# Test: Quantitative high throughput screen to test cell viability of anti-malarial compounds targeting the delayed death phenotype
# Description: The biochemical processes that make this organelle essential for erythrocytic stage parasites are not well understood. However, antibiotics, such as azithromycin and tetracycline, which target the apicoplast translational machinery, have a potent antimalarial effect. […] We have developed a cell-based assay that measures parasite growth based on the expression of an integrated copy of a firefly luciferase reporter. To detect small molecules that cause this 'delayed death' phenotype, erythrocytes infected with the luciferase-expressing parasites were incubated with compounds for either one or two generations, corresponding to 48 and 96 hours, respectively. Compounds that inhibit parasite growth in the second generation, but not the first, should be enriched in antimalarials that target the apicoplast. Growth inhibition is detected by a decrease in luciferase activity. The goal of this counterscreen is to measure the cytoxoxicity (against HepG2 cell line) of a set of anti-malarial compounds that target the delayed death pheonotype as identified by the qHTS assay that inhibit the development of the apicoplast in the malarial parasite Plasmodium falciparum. NIH Molecular Libraries Probe Production Network [MLPCN] […]
# Cells were plated at a density of 2000 cells/well/5uL in 1536 well white tissue culture plate with culture medium. […] Luminescence was measured using ViewLux (1 second, slow, 2X).
structure (smiles),measurement,value
C[C@@H]1CN([C@@H](C)CO)C(=O)c2cc(NC(=O)Nc3ccccc3)ccc2O[C@@H](C)CCCCO[C@H]1CN(C)C(=O)Oc1ccccc1,outcome,inactive
